Results filed as inconclusive are left out. A call without a number means that no potency is given here. Active and inactive are the calls of the source. The call rests on the fitted dose curve; in most records, active means well fitted curve in the direction sought with a large enough effect; inconclusive means small, poorly fitted or top-dose-only effect, or another doubt; inactive means no such curve, though single readings can be large or run the other way. Numbered stars: 1 amine (or outer) side, 2 acyl side, 3 side chain; on linkers, the order of the positions; unused ones are H or OH. Bridge positions count the residues as written; N and C are the ends. Square brackets hold non-standard residues; d marks the D form. Peptide text beside a SMILES is read from it. I, II: the chains in the order shown. ξ: configuration not given here. Actinocin(9to1) = Cc1c2oc3c(C)ccc(C(=O)[*:1])c3nc-2c(C(=O)[*:2])c(N)c1=O; aThr = C[C@H](O)[C@H](N)C(=O)O; NMeV = CN[C@H](C(=O)O)C(C)C; ξNMeV = CNC(C(=O)O)C(C)C; ξV = CC(C)C(N)C(=O)O; Sar = CNCC(=O)O

This experiment relates to Zika virus NS2B-NS3 protease (linked). The experiment in a line: Optimization screen NINDS AMC qHTS for Zika virus inhibitors: Linked NS2B-NS3 protease assay. In a few lines:
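Compounds tested in dose response, 15 min at room temperature with 1 nM linked NS2B-NS3 protease, pH 8.0 Tris/Tween buffer. Reaction started with 10 microM AMC substrate; fluorescence (340/450 nm) gain over 15 min, normalized to controls, Hill-fitted.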
A general note: In qHTS, concentration-response curves come from the screen itself.

For the compound `CC1O[C@@H](O[C@@H]2C(O)C[C@H](O[C@@H]3C(O)C[C@@H](OC4CC[C@@]5(C)C6CC(O)[C@@]7(C)C(C8=CC(=O)OC8)CC[C@@]7(O)C6CC[C@@H]5C4)OC3C)OC2C)CC(O)[C@H]1O` (some centres not stated), the Potency entry was “inactive”.
`C[C@H]1O[C@@H](O[C@H]2[C@@H](O)C[C@H](O[C@H]3[C@@H](O)C[C@H](O[C@H]4CC[C@]5(C)C6C[C@@H](O)[C@]7(C)[C@@H](C8=CC(=O)OC8)CC[C@]7(O)C6CC[C@@H]5C4)O[C@@H]3C)O[C@@H]2C)C[C@H](O)[C@@H]1O` (some centres not stated): the Potency entry was “inactive”.
To `COc1c(C)c2c(c(O)c1C/C=C(\C)CCC(=O)O)C(=O)OC2` belongs “inactive”; to `Cc1ccccc1CNc1ncnc2c1ncn2C1OC(CO)C(O)C1O` (configuration not stated), “inactive”.
In the case of `Cc1c2oc3c(C)ccc(C(=O)N[C@@H]4C(=O)NC(C(C)C)C(=O)N5CCC[C@H]5C(=O)N(C)CC(=O)N(C)C(C(C)C)C(=O)O[C@@H]4C)c3nc-2c(C(=O)N[C@@H]2C(=O)NC(C(C)C)C(=O)N3CCC[C@H]3C(=O)N(C)CC(=O)N(C)C(C(C)C)C(=O)O[C@@H]2C)c(N)c1=O` (some centres not stated) (I: T[ξV]P[Sar][ξNMeV] / II: T[ξV]P[Sar][ξNMeV]; ester I:1-I:C, II:1-II:C; linker I:N-II:N via Actinocin(9to1)), the Potency result is “inactive”.
To `CCCCC(CC)CN=C(N)NC(N)=NCCCCCCN=C(N)NC(N)=NCC(CC)CCCC` (configuration not stated) belongs 19.2 µM (active); to `Cc1c2oc3c(C)ccc(C(=O)N[C@@H]4C(=O)N[C@@H](C(C)C)C(=O)N5CCC[C@@H]5C(=O)N(C)CC(=O)N(C)[C@@H](C(C)C)C(=O)O[C@H]4C)c3nc-2c(C(=O)N[C@@H]2C(=O)N[C@@H](C(C)C)C(=O)N3CCC[C@@H]3C(=O)N(C)CC(=O)N(C)[C@@H](C(C)C)C(=O)O[C@H]2C)c(N)c1=O` (I: [aThr]V[dP][Sar][NMeV] / II: [aThr]V[dP][Sar][NMeV]; ester I:1-I:C, II:1-II:C; linker I:N-II:N via Actinocin(9to1)), “inactive”.

The values are drawn from PubChem BioAssay AID1347150 (National Center for Advancing Translational Sciences (NCATS), 2019).
